Lamin A splicing – qHTS Assay for Modulators of Lamin A Splicing; Potency, µM (series often up to 46.1 µM), usual class: inhibitors; HeLa LMNA splicing GFP/RFP minigene ratio, 48 h; AID 1487, 2009; actives 0.01% (n = 200,000); active means well fitted inhibition curve with a large enough effect in the signal ratio, with a control signal flat, not every such curve was filed as active; inconclusive means small, poorly fitted or top-dose-only effect, or effect the other way, or a change in a side signal; the % refers to the signal ratio
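Read-out is the ratio of GFP to DsRed2 object intensity, acquired by 488 nm laser-scanning cytometry on HeLa lamin A-EGFP minigene reporter cells. Compound incubation 48 hrs at 37 °C in Opti-MEM with 2% FBS; DMSO 0.5% final.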
Luc counter – Counterscreen for Luciferase (Kinase-Glo TM) Inhibition | Kinase-Glo luciferase, ATP luminescence, 8 min | Potency, µM (series often up to 38.3 µM), hits mostly inhibitors | actives 0.28% (n = 200,000) | AID 1379, 2008; active means well fitted curve in the direction sought with a large enough effect; inconclusive means small, poorly fitted or top-dose-only effect, or another doubt; inactive means no such curve, though single readings can be large; an effect the other way counts as inactive or inconclusive; further: nearly all actives have a fitted effect of over 60% in size
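Compound is pinned into ATP-containing buffer (10 uM ATP, imidazole pH 7.2, 7 mM MgCl2). Kinase-Glo luciferase reagent is then added. Light output is recorded following an 8-min room-temperature incubation.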
IMPase Li cell – qHTS Assay for Identifying the Cell-Membrane Permeable IMPase Inhibitors: Potentiation with Lithium. CHO-M1 cells, IP1 TR-FRET (IP-One), carbachol + lithium. Potency, µM (titrated, usually from 59.4 µM), usual class: inhibitors. actives 0.35% (n = 210,000); active means well fitted curve in the direction sought with a large enough effect; inconclusive means small, poorly fitted or top-dose-only effect, or another doubt; inactive means no such curve, though single readings can be large; an effect the other way counts as inactive or inconclusive;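 further: IP1 builds up when IMPase is blocked and the TR-FRET signal falls; nearly all actives have a fitted effect of over 50% in size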
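Readout is a homogeneous TR-FRET IP1 immunoassay (Ex 320, Em 665 and 620), where raised cytosolic IP1 lowers signal. Cells were CHO-M1 treated 30 min at 37C with test compounds plus a little lithium; AC50 values came from Hill-equation fitting.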
ALDH1A1 block – qHTS Assay for Inhibitors of Aldehyde Dehydrogenase 1 (ALDH1A1) | Purified ALDH1A1, NADH fluorescence, propionaldehyde substrate | Potency, µM (series often up to 75.3 µM), actives largely listed as inhibitors | actives 7.3% (n = 220,000) | AID 1030, 2008
Target sequence (P00352 whole entry, looked up): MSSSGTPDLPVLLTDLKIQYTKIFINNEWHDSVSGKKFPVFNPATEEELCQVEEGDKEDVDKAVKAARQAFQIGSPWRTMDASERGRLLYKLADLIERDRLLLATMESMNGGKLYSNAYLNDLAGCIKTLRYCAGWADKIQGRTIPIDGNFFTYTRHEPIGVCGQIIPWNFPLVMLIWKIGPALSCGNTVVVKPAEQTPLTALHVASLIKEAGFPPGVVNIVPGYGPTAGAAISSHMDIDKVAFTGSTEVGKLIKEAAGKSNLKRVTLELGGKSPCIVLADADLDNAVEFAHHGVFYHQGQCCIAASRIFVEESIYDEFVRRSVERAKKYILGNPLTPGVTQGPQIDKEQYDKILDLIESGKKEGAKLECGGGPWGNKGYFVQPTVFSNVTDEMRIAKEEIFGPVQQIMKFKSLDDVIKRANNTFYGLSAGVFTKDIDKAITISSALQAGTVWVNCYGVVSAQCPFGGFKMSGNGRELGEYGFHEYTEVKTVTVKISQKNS
HPGD inh – qHTS Assay for Inhibitors of HPGD (15-Hydroxyprostaglandin Dehydrogenase); Potency, µM, actives largely listed as inhibitors; 15-hydroxyprostaglandin dehydrogenase [NAD(+)] (Homo sapiens), P15428; purified HPGD, NADH fluorescence kinetic, PGE2 substrate; AID 894, 2007; actives 4.3% (n = 150,000)
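NADH formation kinetics: reaction with 30 uM PGE2 and 1 mM NAD+ (final), 20 nM enzyme, Tris-HCl pH 8 with Tween 20, after 15 min compound preincubation at room temperature. Fluorescence change, last versus first of five reads.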
Hits are given with their value; i = inactive; ? = inconclusive; nt = no result given; [ ] = dose if it differs, or a comment. Shown are actives, neighbours in structure and some others; about 9% of the full set was active somewhere. Unless noted, the call rests on the fitted dose curve; in most records, active means well fitted inhibition curve with a large enough effect (not every such curve was filed as active); inconclusive means small, poorly fitted or top-dose-only effect, or another doubt; inactive means no such curve, though single readings can be large or run the other way.

SMILES | Lamin A splicing | Luc counter | IMPase Li cell | ALDH1A1 block | HPGD inh
N/C(CSc1ncccc1C(F)(F)F)=N\O | nt | nt | nt | i | nt
Cc1ccc(F)cc1NC(=O)Cn1c(C)cc(C)c(C#N)c1=O | i | nt | nt | nt | nt
COc1ccc(OC)c(/C=C/C(=O)NC2=NCCS2)c1 | nt | i | 11.2µM | ? | nt
Cc1cccc(N2CCN(c3ccc(NC(=O)c4ccccc4)cc3C(=O)O)CC2C)c1 (centres undefined) | i | nt | nt | nt | nt
Cc1ccc(-c2nn(-c3ccccc3)cc2/C=C(\C#N)c2cccc(C#N)c2)o1 | i | i | i | 22µM | i
C=CCNc1nc(-c2c(C)nc3sccn23)cs1 | ? | i | i | ? | i
Cc1cccc2nc(CSc3nnnn3-c3ccccc3)cn12 | i | i | i | 10µM | i
COc1cccc(Cn2c(=O)c(-c3cccc(C#N)c3)nc3cnc(Nc4ccccc4)nc32)c1 | nt | i | i | i | i
CN1CCN(C(=S)c2ccc(-c3cccc(Cl)c3Cl)o2)CC1 | ? | i | i | ? | 22.4µM
CCN1CCN(C(=O)c2ccc(CSc3ccc(C)cc3)cc2)CC1 | i | i | i | ? | 14µM
O=C(CCc1c[nH]c2ccccc12)N1CCN(c2ccc(O)cc2)CC1 | ? | i | i | 8.9µM | nt
C#CCN1C(=O)C(O)(CC(=O)/C=C/c2ccco2)c2ccccc21 (centres undefined) | ? | i | i | 1.6µM | nt
NS(=O)(=O)c1ccc(NC(=S)NCc2ccccc2Cl)cc1 | i | i | i | 25.1µM | i
O=C(OCc1nnc(-c2ccccc2)o1)c1ccc(S(=O)(=O)NCc2ccco2)cc1 | i | i | i | i | 11.2µM
CCOc1ccccc1NC(=O)CSc1ncc(S(=O)(=O)c2ccc(C)c(C)c2)c(N)n1 | i | nt | nt | nt | nt
N#Cc1ccc(C(=O)OCC(=O)Nc2ccc(N3CCOCC3)cc2)cc1 | i | i | i | ? | nt
CCOC(=O)N1CCN(S(=O)(=O)c2ccc(OCC)c(C)c2)CC1 | ? | i | i | 16µM | i
O=C(CCCC(=O)OCC(=O)c1cccs1)Nc1ccc(Oc2ccccc2)cc1 | i | i | i | ? | i
Cc1cc(C)cc(OCC(=O)OCC(=O)Nc2c(C)n(C)n(-c3ccccc3)c2=O)c1 | nt | i | i | i | nt
CC1CC[C@@]23CCC4(C)[C@@]5(C)CCC6C(C)(C)C(=O)CC[C@@]6(C)C5C=C[C@@]4(OC2=O)C3C1C (some centres undefined) | i | i | i | i | i
CC1(C)CC(=O)C(/C=N/c2ncccc2C(=O)O)=C(O)C1 | i | i | i | 12.6µM | ?
CCOC(=O)Cn1nnnc1C(CC)N(Cc1cc2ccc(C)cc2[nH]c1=O)C1CCCC1 (centres undefined) | i | i | i | 20µM | i
S=C(Nc1cccc(Cl)c1)NC1CCCCC1 | i | i | i | i | i
CC(C)CN1CCCC2(CCN(S(=O)(=O)c3ccccc3)CC2)C1 | nt | i | i | i | i
COCCNC(=O)Nc1ccc2c(c1)N(C)C(=O)CS2 | i | i | i | 22µM | i
SMILES | Lamin A splicing | Luc counter | IMPase Li cell | ALDH1A1 block | HPGD inh
O=C(NC(=S)Nc1cc(C(F)(F)F)ccc1N1CCOCC1)c1sc2ccccc2c1Cl | i | i | i | 7.9µM | i
Cc1ccc(C(C)C)c(Oc2nnnn2-c2ccccc2)c1 | i | i | i | 17.8µM | i
Cc1noc(C)c1-c1ccc2ncnc(NCc3cccnc3)c2c1 | 4µM | nt | i | i | nt
Clc1ccc(CSCCc2ccncc2)cc1Cl | nt | i[7.66 µM] | i | i[13.5 µM] | i
COc1cc(C#N)c(NC(=S)N2CCOCC2)cc1OC | nt | i | i | i | nt
Cc1ccc(-n2nnnc2C(Cl)(Cl)c2nnnn2-c2ccc(C)cc2)cc1 | i | i | i | 1.26µM | 3.55µM
CCc1cccc(CC)c1NC(=O)COC(=O)C1(C)CC1(Cl)Cl (centres undefined) | nt | i | i | i | nt
Cc1noc(C)c1-c1ccc2ncnc(NC3CC3)c2c1 | ? | i | i | i | 14µM
CC(C)NC(=O)NC(=O)CSc1nnc(COc2ccccc2Cl)o1 | i | i | i | i | i
O=C(NN=C1CCC(c2ccccc2)CC1)c1cc2c(s1)CCCC2 (centres undefined) | i | i | i | 7.9µM | i
COC(=O)c1ccccc1COn1c(=O)c(C)[n+]([O-])c2ccccc21 | i | i | i | 22µM | i

Compound activity: PubChem, National Center for Advancing Translational Sciences (NCATS)
